# Values without a mark were called inactive. Records with an inconclusive call do not appear. Where a call stands in place of a potency, no number is given. Calls of active or inactive are those of the source. Unless noted, calls follow the shape of the dose curve; as a rule, active = well fitted curve in the direction sought with a large enough effect in the repeat runs; inconclusive = weak or mixed curves; inactive = no such curve, though single readings can be large; an effect the other way counts as inactive or inconclusive.
# How the values were obtained:
# [1] = qHTS assay to identify small molecule agonists of the hypoxia (HIF-1) signaling pathway - cell viability counter screen (AID 1224844; calls by dose curve; also: nearly all actives have a fitted effect of over 50% in size; also: potency is read from the fitted curve at half-maximal effect)
# Procedure, shortened: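 Luminescent ATP content (CellTiter-Glo, 30 min, room temperature) served as the viability measure in HRE-bla ME-180 cells exposed to compounds for 17 hrs in low-serum medium (0.5% dialyzed FBS).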
# [2] = qHTS assay to identify small molecule agonists of H2AX - cell viability counter screen (AID 1224847; calls by dose curve;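 also: wild-type CHO-K1 cells; top concentration of the series differs between compounds; nearly all actives have a fitted effect of over 30% in size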)
# Procedure, shortened: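 CHO-K1 cells plated overnight at 37C, then exposed 3 h at 37C to compounds at 15 concentrations (0.76% DMSO final). Viability by CellTiter-Glo luminescence after 30 min at room temperature.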
# [3] = qHTS assay to identify small molecule antagonists of the estrogen related receptor (ERR) signaling pathway from Tox21 library (AID 1224848); also: nearly all actives have a fitted effect of over 50% in size; also: potency is read from the fitted curve at half-maximal effect
# Procedure, shortened: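 Reading was by luminescence 30 min after ONE-Glo addition. Before that, ERR cells at 2,000 per well had rested 6 h at 37 C/5% CO2 and then received pin-tooled compounds in DMSO for 18 h at 37 C.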
# [4] = qHTS assay to identify small molecule agonists of the estrogen related receptor (ERR) signaling pathway from Tox21 library (AID 1224849; calls by dose curve; also: nearly all actives have a fitted effect of over 15% in size); conditions: ERR reporter cell line, ONE-Glo luciferase, 18 h; at 92.4 µM (top of the series) unless noted
# Procedure, shortened: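 We plated ERR reporter cells, waited 6 h, added compounds in DMSO by pin tool and incubated them 18 h at 37 C. ONE-Glo was then added and luminescence read after 30 min.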
# [5] = qHTS RealTime-Glo MT Cell Viability Assay in HepG2 cells - 24 hour (AID 1224867); also: nearly all actives have a fitted effect of over 50% in size
# Procedure, shortened: (§1)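 Viability was tracked continuously by NanoLuc luminescence from prosubstrate reduced by living HepG2 cells, at successive time points over 40 h of compound exposure. Cells with reagent were preincubated 5 h at 37 °C before compound addition.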
# [6] = qHTS RealTime-Glo MT Cell Viability Assay in HEK293 cells - 32 hour (AID 1224868); also: nearly all actives have a fitted effect of over 50% in size; also: potency is read from the fitted curve at half-maximal effect
# Procedure, shortened: (§2)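 Viability tracked continuously by luminescence as live cells reduce a prosubstrate for NanoLuc; HEK293 cells preincubated 5 h, compound-treated at 37 C, and read at 0, 8, 16, 24, 32 and 40 h.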
# [7] = A CellTox Green Cytotoxicity Assay to monitor cytotoxicity in HEK293 cells - 0 hour (AID 1224869); also: nearly all actives have a fitted effect of over 50% in size
# Procedure, shortened: (§3)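 Each value comes from one timepoint of a single continuous run in which HEK293 cells with CellTox Green were exposed to compound for up to 40 h at 37 C, dye fluorescence rising with cell death.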
# [8] = qHTS RealTime-Glo MT Cell Viability Assay in HepG2 cells - 40 hour (AID 1224870); also: nearly all actives have a fitted effect of over 50% in size; also: potency is read from the fitted curve at half-maximal effect
# Procedure, shortened: (§4)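 Real-time viability: cells seeded at 600 per well together with NanoLuc and cell-permeant prosubstrate, compounds added after 5 h incubation. Luminescence tracked at 0, 8, 16, 24, 32 and 40 h of exposure.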
# [9] = A CellTox Green Cytotoxicity Assay to monitor cytotoxicity in HEK293 cells - 40 hour (AID 1224871); also: nearly all actives have a fitted effect of over 45% in size
# Procedure, shortened: as §3
# [10] = qHTS RealTime-Glo MT Cell Viability Assay in HEK293 cells - 16 hour (AID 1224872)
# Procedure, shortened: as §2
# [11] = qHTS RealTime-Glo MT Cell Viability Assay in HepG2 cells - 8 hour (AID 1224873); also: nearly all actives have a fitted effect of over 55% in size
# Procedure, shortened: as §4
# [12] = qHTS RealTime-Glo MT Cell Viability Assay in HEK293 cells - 40 hour (AID 1224874); conditions: RealTime-Glo luminescence; max response: stronger effect = lower value; also: nearly all actives have a fitted effect of over 50% in size; also: potency is read from the fitted curve at half-maximal effect
# Procedure, shortened: (§5)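 qHTS format; HEK293 cells with NanoLuc/prosubstrate reagent, 37 C/5% CO2 for 5 h pre-dosing; compounds 23 nL in DMSO; luminescence at each time point reflects viable cells.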
# [13] = A CellTox Green Cytotoxicity Assay to monitor cytotoxicity in HEK293 cells - 24 hour (AID 1224875); also: nearly all actives have a fitted effect of over 45% in size
# Procedure, shortened: as §3
# [14] = qHTS RealTime-Glo MT Cell Viability Assay in HepG2 cells - 32 hour (AID 1224877); also: nearly all actives have a fitted effect of over 55% in size
# Procedure, shortened: as §1
# [15] = A CellTox Green Cytotoxicity Assay to monitor cytotoxicity in HepG2 cells - 24 hour (AID 1224878); also: nearly all actives have a fitted effect of over 45% in size; also: potency is read from the fitted curve at half-maximal effect
# Procedure, shortened: (§6)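 Continuous culture of HepG2 cells with a membrane-impermeant DNA dye; rising fluorescence marks dead cells. Compound exposure lasted up to 40 h at 37 C, with reads every 8 h from 0 h.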
# [16] = A CellTox Green Cytotoxicity Assay to monitor cytotoxicity in HepG2 cells - 40 hour (AID 1224879); also: nearly all actives have a fitted effect of over 40% in size; also: potency is read from the fitted curve at half-maximal effect
# Procedure, shortened: as §6
# [17] = qHTS assay to identify small molecule agonists of the hypoxia (HIF-1) signaling pathway (AID 1224846; active = well fitted activation curve with a large enough effect in the signal ratio in the repeat runs, not every such curve was filed as active; the % refers to the signal ratio)
# Procedure, shortened: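 Measured by blue/green FRET after loading CCF4-AM: beta-lactamase expressed from a hypoxia response element in ME-180 cells. Test agents were delivered in DMSO and left 17 hrs; cells had been plated 5 hrs earlier in low-serum (0.5% dialyzed FBS) medium.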
# [18] = A CellTox Green Cytotoxicity Assay to monitor cytotoxicity in HepG2 cells - 16 hour (AID 1224876); also: nearly all actives have a fitted effect of over 45% in size
# Procedure, shortened: as §6
# [19] = qHTS RealTime-Glo MT Cell Viability Assay in HEK293 cells - 0 hour (AID 1224880)
# Procedure, shortened: as §5
# [20] = qHTS assay to identify small molecule agonists of H2AX (AID 1224845; active = well fitted activation curve with a large enough effect in the signal ratio in the repeat runs, not every such curve was filed as active; the % refers to the signal ratio)
# Procedure, shortened: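 Phospho-H2AX Ser139 measured by HTRF (ex 320 nm; em 665 and 620 nm) after 24 hr antibody incubation. Compounds, 15 concentrations, 0.76% DMSO, were applied to CHO-K1 cells for 3hr at 37C before lysis.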
structure (smiles),measurement,setting,value
O=C(O)Cc1cc(I)c(Oc2ccc(O)c(I)c2)c(I)c1,Potency,[1],38.9 µM (active)
same,Potency,[2],inactive
same,Potency,[3],27.3 µM (active)
same,"activity change, positive = activation",[4],-36.3%
same,Potency,[5],inactive
same,Potency,[6],inactive
same,Potency,[7],inactive
same,Potency,[8],inactive
same,Potency,[9],inactive
same,Potency,[10],inactive
same,Potency,[11],inactive
same,max response,[12],4.51%
same,Potency,[13],inactive
same,Potency,[14],inactive
same,Potency,[15],inactive
same,Potency,[16],inactive
Cn1c(N)nc2nc[nH]c2c1=O,Potency,[1],inactive
same,outcome,[17],inactive
same,Potency,[2],inactive
same,Potency,[5],inactive
same,Potency,[7],inactive
same,Potency,[8],inactive
same,Potency,[9],inactive
same,Potency,[11],inactive
same,Potency,[13],inactive
same,Potency,[18],inactive
same,Potency,[14],inactive
same,Potency,[15],inactive
same,Potency,[16],21.6 µM (active)
same,Potency,[19],inactive
Oc1ccc(Sc2ccc(O)cc2)cc1,Potency,[1],inactive
same,outcome,[17],inactive
same,Potency,[2],inactive
same,Potency,[5],inactive
same,Potency,[6],20.5 µM (active)
same,Potency,[7],inactive
same,Potency,[8],inactive
same,Potency,[9],inactive
same,Potency,[11],inactive
same,Potency,[12],22.9 µM (active)
same,Potency,[13],inactive
same,Potency,[14],inactive
same,Potency,[15],inactive
same,Potency,[19],inactive
COc1ccc2[nH]c(S(=O)Cc3ncc(C)c(OC)c3C)nc2n1 (stereo unspecified),Potency,[1],inactive
same,outcome,[17],inactive
same,Potency,[2],inactive
same,"activity change, positive = activation",[4],-23.9% [at 42.5 µM]
same,Potency,[5],inactive
same,Potency,[6],inactive
same,Potency,[7],inactive
same,Potency,[8],inactive
same,Potency,[9],inactive
same,Potency,[10],inactive
same,Potency,[11],inactive
same,max response,[12],-17.3%
same,Potency,[13],inactive
same,Potency,[18],inactive
same,Potency,[15],inactive
same,Potency,[19],inactive
CCCCCC/C=C/C=O,Potency,[20],inactive
same,outcome,[17],inactive
same,Potency,[2],inactive
same,Potency,[3],inactive
same,"activity change, positive = activation",[4],2.49%
same,Potency,[5],inactive
same,Potency,[6],inactive
same,Potency,[7],inactive
same,Potency,[8],inactive
same,Potency,[9],inactive
same,Potency,[11],inactive
same,max response,[12],35.7%
same,Potency,[18],inactive
same,Potency,[14],inactive
c1ccc(-c2nc[nH]c2-c2ccccc2)cc1,Potency,[1],inactive
same,Potency,[2],inactive
same,Potency,[5],inactive
same,Potency,[6],inactive
same,Potency,[7],inactive
same,Potency,[8],inactive
same,Potency,[9],inactive
same,Potency,[10],inactive
same,max response,[12],-25%
same,Potency,[13],inactive
same,Potency,[14],inactive
same,Potency,[19],inactive
OCCC1CCCCN1 (stereo unspecified),Potency,[20],inactive
same,outcome,[17],inactive
same,Potency,[2],inactive
same,Potency,[5],inactive
same,Potency,[6],inactive
same,Potency,[7],inactive
same,Potency,[8],inactive
same,Potency,[9],inactive
same,Potency,[10],inactive
same,max response,[12],-19.6%
same,Potency,[13],inactive
same,Potency,[18],inactive
same,Potency,[14],inactive
same,Potency,[15],inactive
same,Potency,[16],inactive
same,Potency,[19],inactive
O=C1[C@H](CC[C@H](O)c2ccc(F)cc2)[C@@H](c2ccc(O)cc2)N1c1ccc(F)cc1,Potency,[20],inactive
same,outcome,[17],inactive
same,Potency,[2],inactive
same,Potency,[3],26.6 µM (active)
same,"activity change, positive = activation",[4],-42.1% [at 42.5 µM]
same,Potency,[5],inactive
same,Potency,[6],19 µM (active)
same,Potency,[7],inactive
same,Potency,[8],inactive
same,Potency,[9],inactive
same,Potency,[11],inactive
same,Potency,[12],19 µM (active)
same,Potency,[13],inactive
same,Potency,[18],inactive
same,Potency,[14],inactive
same,Potency,[15],inactive
same,Potency,[16],inactive
same,Potency,[19],inactive
Nc1cnn([C@@H]2O[C@H](CO)[C@@H](O)[C@H]2O)c(=O)n1,Potency,[1],inactive
same,Potency,[2],inactive
same,Potency,[5],inactive
same,Potency,[6],inactive
same,Potency,[7],inactive
same,Potency,[8],inactive
same,Potency,[9],inactive
same,Potency,[10],inactive
same,Potency,[11],inactive
same,max response,[12],-6.05%
same,Potency,[13],inactive
same,Potency,[18],inactive
same,Potency,[15],inactive
same,Potency,[16],inactive
same,Potency,[19],inactive
CCOC(=O)CC(=O)c1cc(F)c(Cl)nc1Cl,Potency,[1],inactive
same,Potency,[2],inactive
same,Potency,[5],inactive
same,Potency,[7],inactive
same,Potency,[8],inactive
same,Potency,[14],inactive
same,Potency,[15],inactive
O=C(O)c1cn(C2CC2)c2cc(Cl)c(F)cc2c1=O,Potency,[20],inactive
same,outcome,[17],inactive
same,Potency,[2],inactive
same,Potency,[5],inactive
same,Potency,[8],inactive
same,Potency,[14],inactive
same,Potency,[15],inactive
same,Potency,[16],inactive
O=c1c2ccccc2nnn1CCl,Potency,[1],inactive
same,Potency,[5],inactive
same,Potency,[6],inactive
same,Potency,[7],inactive
same,Potency,[8],inactive
same,Potency,[10],inactive
same,Potency,[11],inactive
same,max response,[12],10.3%
same,Potency,[13],inactive
same,Potency,[18],inactive
same,Potency,[14],inactive
same,Potency,[15],inactive
same,Potency,[16],inactive
same,Potency,[19],inactive
CC(C)NCC(O)COc1ccc(CC(N)=O)cc1 (stereo unspecified),Potency,[1],inactive
same,Potency,[5],inactive
same,Potency,[6],inactive
same,Potency,[7],inactive
same,Potency,[8],inactive
same,Potency,[9],inactive
same,Potency,[10],inactive
same,Potency,[11],inactive
same,max response,[12],-1.4%
same,Potency,[13],inactive
same,Potency,[14],inactive
same,Potency,[15],inactive
same,Potency,[19],inactive
O=C(/C=C/c1ccc(O)c(O)c1)O[C@@H]1C[C@](O)(C(=O)O)C[C@@H](O)[C@H]1O,Potency,[1],inactive
same,Potency,[2],inactive
same,Potency,[5],inactive
same,Potency,[7],inactive
same,Potency,[9],inactive
same,Potency,[10],inactive
same,Potency,[11],inactive
same,Potency,[13],inactive
same,Potency,[18],inactive
same,Potency,[14],inactive
same,Potency,[15],inactive
same,Potency,[16],inactive
same,Potency,[19],inactive
CC(C)CCCC(C)CCO (stereo unspecified),Potency,[20],inactive
same,outcome,[17],inactive
same,Potency,[2],inactive
same,Potency,[5],inactive
same,Potency,[7],inactive
same,Potency,[8],inactive
same,Potency,[9],inactive
same,Potency,[11],inactive
same,max response,[12],14.4%
same,Potency,[13],inactive
same,Potency,[14],inactive
same,Potency,[16],inactive
same,Potency,[19],inactive
CCCCCCOC(=O)CCC,Potency,[20],inactive
same,outcome,[17],inactive
same,Potency,[2],inactive
same,Potency,[5],inactive
same,Potency,[6],inactive
same,Potency,[7],inactive
same,Potency,[8],inactive
same,Potency,[9],inactive
same,Potency,[11],inactive
same,max response,[12],6.13%
same,Potency,[13],inactive
same,Potency,[18],inactive
same,Potency,[14],inactive
same,Potency,[15],inactive
same,Potency,[16],inactive
same,Potency,[19],inactive
CN1CCN(C2=Nc3cc(Cl)ccc3Nc3ccccc32)CC1,Potency,[1],inactive
same,Potency,[2],inactive
same,Potency,[7],inactive
same,Potency,[9],inactive
same,Potency,[10],inactive
same,Potency,[11],inactive
same,Potency,[18],inactive
same,Potency,[15],23.9 µM (active)
same,Potency,[16],23.9 µM (active)
CC[C@H](C)[C@@H](C(=O)O)n1sc2ccccc2c1=O,Potency,[20],inactive
same,outcome,[17],inactive
same,Potency,[2],inactive
same,Potency,[6],inactive
same,Potency,[7],inactive
same,Potency,[8],30.9 µM (active)
same,Potency,[11],inactive
same,max response,[12],-0.529%
same,Potency,[13],inactive
same,Potency,[18],inactive
same,Potency,[15],inactive
same,Potency,[16],inactive
same,Potency,[19],inactive

# Reference: PubChem BioAssay (Tox21)
